Experimental data: PubChem BioAssay (NCI)
Compounds without any hit were thinned out: in the full panel of roughly 79,000, 15% have a hit. Rule as the data show it: active = growth inhibition above about 70%; inactive = the rest.

Assays:
[1] = NCI Yeast Anticancer Drug Screen. Data for the rad50 strain (AID 155);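 also: 0% = growth of vehicle-only cultures of the same strain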; conditions: S. cerevisiae rad50 strain growth inhibition; at 50.0 µM; active compounds read high
Outline: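 Yeast carrying a defined DNA repair defect were exposed to test compounds, and growth was compared with vehicle-treated controls to give percent inhibition.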

[2] = NCI Yeast Anticancer Drug Screen. Data for the mec2-1 strain (AID 157); conditions: S. cerevisiae mec2-1 strain, at 50.0 µM, active compounds read high
Outline: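 Cells of the genetically defined mec2-1 yeast strain are incubated with test compound. Inhibition of growth is calculated against vehicle-treated controls.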

[3] = NCI Yeast Anticancer Drug Screen. Data for the sgs1 mgt1 strain (AID 161);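 also: 0% = growth of cultures given vehicle only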; conditions: S. cerevisiae sgs1 mgt1 strain, at 50.0 µM, active compounds read high
Outline: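 Read-out: growth inhibition vs vehicle controls. Cells: mutant yeast strain deficient in DNA damage repair.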

[4] = NCI Yeast Anticancer Drug Screen. Data for the cln2 rad14 strain (AID 165);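 also: 0% = growth equal to vehicle treated cultures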; conditions: S. cerevisiae cln2 rad14 strain, at 50.0 µM, active compounds read high
Outline: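 The screen exposed genetically defined yeast (cln2 rad14) to test compounds and scored growth inhibition relative to vehicle-treated controls.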

[5] = NCI Yeast Anticancer Drug Screen. Data for the bub3 strain (AID 167); conditions: S. cerevisiae bub3 mutant strain, at 50.0 µM, active compounds read high
Outline: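 Compounds were applied to a genetically altered yeast strain carrying a cell-cycle control defect. Growth inhibition was scored against vehicle-treated controls.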

[6] = NCI Yeast Anticancer Drug Screen. Data for the mlh1 rad18 strain (AID 175); conditions: S. cerevisiae mlh1 rad18 strain growth inhibition; at 50.0 µM; active compounds read high
Outline: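 Compound-treated yeast growth, normalised to vehicle controls. Strain bears defined DNA repair mutations.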

Measured: growth inhibition

COc1ccc(N2C=Nn3c(nc4sc5c(c4c3=O)CCCC5)C2)cc1
inactive: [1] 9.55% | [2] 4.2% | [3] 0.35% | [4] -1.9% | [5] 4.25% | [6] -24.4%

C[C@H]1CCC2C(OC(=O)[C@@H]2CN(C)C)[C@]2(C)C(=O)C=CC12O (stereo partly specified)
inactive: [1] -24.5% | [2] -31.4% | [3] -10.3% | [4] 17.4% | [5] -6.95% | [6] -36%

CCN(CC)CCOc1ccc(C)c2c1C(=O)CC2
inactive: [1] -27.6% | [2] -9.2% | [3] -8.45% | [4] -8.7% | [5] 21.4% | [6] -23.6%

COc1ccc(N2C(=O)C3c4[nH]c5ccccc5c4C4CC(C)(C)CC(C)(C)C4C3C2=O)cc1 (stereo unspecified)
inactive: [1] 35.9% | [2] 10.7% | [3] 13.3% | [4] -13.1% | [5] 33.1% | [6] 8.65%

COc1ccccc1NC(=O)Cc1nc(=O)[nH]c(=O)[nH]1
inactive: [1] -13.3% | [2] -37.7% | [3] 3.5% | [4] -0.35% | [5] -4.95% | [6] -9.55%

Cc1ccc(C(=O)c2c[nH]c(=O)[nH]c2=O)cc1
inactive: [1] 9.45% | [2] -20.2% | [3] -6.7% | [4] -6.5% | [5] -3.05% | [6] -21.9%

O=C(Cc1nc2ccc(C(=O)c3ccccc3)cc2[nH]c1=O)C(=O)Nc1ccc(Br)cc1
inactive: [1] -27.6% | [2] -28.9% | [3] -2.65% | [4] -9.4% | [5] -3.3% | [6] -3.7%

Cn1c(=O)c2[nH]c(CCCc3ccc([N+](=O)[O-])cc3)nc2n(C)c1=O
inactive: [1] -2.45% | [2] -5.5% | [3] -27.5% | [4] -26.9% | [5] -40.5% | [6] 4.75%

CCCC(C)C(=O)OCCCc1ccccc1 (stereo unspecified)
inactive: [1] 7.55% | [2] -5.2% | [3] 2.9% | [4] -20.1% | [5] 18.8% | [6] 3.8%

Cc1ccc(S(=O)(=O)ON2C(=O)c3cccc4cc([N+](=O)[O-])cc(c34)C2=O)cc1
inactive: [1] 35.1% | [2] 45% | [3] 39.4% | [4] 17.4% | [5] -12.2% | [6] 8.65%

COc1ccc(OC)c(N=Nc2cc(OC)ccc2OC)c1
inactive: [1] -13.6% | [2] -7.8% | [3] 1.1% | [4] -13.8% | [5] 3.3% | [6] -11.9%

Cc1ccc(S(=O)(=O)OC2C(C)(C)C(=O)C2(C)C)cc1
inactive: [1] 7.45% | [2] -2.15% | [3] -0.05% | [4] -11.7% | [5] 17.6% | [6] 8.35%

c1ccc(CCc2nc3ccccc3[nH]2)cc1
inactive: [1] -1.9% | [2] 11.1% | [3] 1.5% | [4] -33.6% | [5] -37.1% | [6] -10.9%

N#CCNC=O
inactive: [1] -2.9% | [2] 7.35% | [3] -13.4% | [4] -11.9% | [5] 2.8% | [6] -11.5%

CC(NC(=O)C(CSCc1ccccc1)NC(=O)OCc1ccccc1)C(=O)OCc1ccccc1 (stereo unspecified)
inactive: [1] -38% | [2] -9.7% | [3] -11.2% | [4] 24.4% | [5] -3.05% | [6] 10.8%

CC(=O)OCC1OC(OC(C)=O)C(NC(=S)N(C)N=O)C(OC(C)=O)C1OC(C)=O (stereo unspecified)
inactive: [1] 0.65% | [2] -8.4% | [3] -16.9% | [4] 12.4% | [5] -19.3% | [6] -40.3%

CC(C)OC(=O)Nc1cccc(C(=O)O)c1
inactive: [1] -6.55% | [2] -6.55% | [3] -2.8% | [4] -14.5% | [5] -16.4% | [6] -0.85%

COc1ccc(N(C)S(=O)(=O)c2ccccc2)cc1
inactive: [1] 15.1% | [2] -8.9% | [3] -3.65% | [4] 10.8% | [5] 0.1% | [6] 15.8%

N#CCCN(C1=NN(C(=O)CC(=O)Nc2ccccc2Cl)C(c2ccccc2)C1)c1ccc(Cl)cc1 (stereo unspecified)
inactive: [1] 28.4% | [2] 19.1% | [3] -10.1% | [4] 25.9% | [5] 16.1% | [6] 3.95%

Cc1ccc(N(C)C)cc1
inactive: [1] -25.3% | [2] -15.1% | [3] 10.8% | [4] -18.4% | [5] -0.45% | [6] 6.4%

CC(C)/C=C1\CCC(CN2CCCC2)C1=O (stereo unspecified)
inactive: [1] 61.5% | [2] 34.6% | [3] 48.5% | [4] 44.5% | [5] 40.7% | [6] 63.5%
